POLB inh: inhibitors of human DNA polymerase beta; Potency, µM (highest dose often 114 µM), hits mostly inhibitors; AID 485314; Pol beta primer extension/strand displacement, fluorescence kinetic; P06746; 340,000 tested, 1.3% active
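Pol beta (10 nM) was preincubated with compound for 15 min at room temperature. The reaction was then started with 50 nM substrate and read immediately and after a further 10 min at room temperature.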
POLK inh: inhibitors of human DNA polymerase kappa | Q9UBT6 | purified Pol kappa, fluorescent DNA synthesis assay, 10 min | Potency, µM (series often up to 107 µM), hits mostly inhibitors | 400,000 tested, 0.53% active
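50 nM final substrate added after 15 min RT preincubation of 10 nM Pol kappa with compound; fluorescence read at 0 and 10 min.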
POLI inh: inhibitors of human DNA polymerase iota; Q9UNA4; Pol iota fluorescent replication assay, 10 min; Potency, µM (doses to about 115 µM), most hits filed as inhibitors; 390,000 tested, 1% active
Target sequence (Q9UNA4 whole entry, looked up): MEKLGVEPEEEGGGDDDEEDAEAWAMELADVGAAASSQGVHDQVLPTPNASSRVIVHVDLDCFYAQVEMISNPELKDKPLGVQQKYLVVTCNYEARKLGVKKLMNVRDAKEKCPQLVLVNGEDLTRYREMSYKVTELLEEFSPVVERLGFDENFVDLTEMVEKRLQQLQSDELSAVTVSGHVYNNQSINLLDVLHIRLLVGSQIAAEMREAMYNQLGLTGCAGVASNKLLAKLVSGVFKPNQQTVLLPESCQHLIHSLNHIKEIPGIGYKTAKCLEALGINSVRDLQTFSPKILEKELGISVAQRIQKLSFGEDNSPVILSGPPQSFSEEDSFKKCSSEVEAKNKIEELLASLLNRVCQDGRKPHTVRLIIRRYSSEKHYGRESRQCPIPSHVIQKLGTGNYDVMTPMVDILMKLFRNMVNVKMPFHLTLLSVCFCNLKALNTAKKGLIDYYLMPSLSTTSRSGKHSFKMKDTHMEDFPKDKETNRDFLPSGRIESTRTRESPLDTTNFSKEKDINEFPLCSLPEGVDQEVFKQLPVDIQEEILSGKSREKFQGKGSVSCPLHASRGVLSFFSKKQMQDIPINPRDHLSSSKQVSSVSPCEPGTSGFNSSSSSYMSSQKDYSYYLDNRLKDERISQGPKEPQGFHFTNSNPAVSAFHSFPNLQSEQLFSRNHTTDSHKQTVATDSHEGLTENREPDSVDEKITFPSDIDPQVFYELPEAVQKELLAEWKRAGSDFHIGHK
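Pol iota at 10 nM preincubated 15 min with compounds at room temperature; reaction started with fluorescent substrate, 50 nM final. Fluorescence read kinetically at 0 and 10 min; buffer-only wells as negative control.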
Pol eta inh: blocks human DNA polymerase eta activity. Q9Y253. Potency, µM (top dose mostly 114 µM), hits mostly inhibitors. recombinant Pol eta, fluorescent DNA replication assay. 390,000 tested, 1.2% active
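Pol eta at 10 nM preincubated with compounds 15 min at room temperature; reaction started with fluorescent substrate (50 nM final) and read kinetically at 0 and 10 min.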
PI5P4Ka inh: PI5P4K alpha (human) kinase inhibition; P48426; PI5P4Kalpha enzyme, ADP-Glo luminescence, 60 min; stronger effect = lower value; max response, %; 330,000 tested, 1.2% active; AID 652105; active = max response of -50% or lower; inconclusive = between -30% and -50%; inactive = -30% or higher; also: value at the top dose of about 77 µM
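Human PI5P4Kalpha with substrate in 0.038 M HEPES pH 7.4, 0.28 mM EGTA, 0.1% CHAPS, 5% DMSO; reaction started with 5 microM ATP (final), 60 min at room temperature. ADP formed read by ADP-Glo luminescence.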
PI4K2A block: blocks human PI4K2A kinase activity; purified PI4K2A, ADP-Glo luminescence, 1 h; stronger effect = lower value; activity change, negative = inhibition, % at 76.9 µM; 420,000 tested, 0.13% active; AID 1346378; in the data active = activity change below about -50%; inconclusive = mostly about -30% to -49%
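Compounds are screened against recombinant PI4K2A using PI as substrate and ATP, the latter dispensed at 300 microM. Reactions run one hour at ambient temperature before ADP-Glo detection; full inhibition defined by wells lacking enzyme.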
Of the large screens only hits and unclear results are named; the others gave an inactive call. Rows were chosen to be rich in hits. Some 2.8% of all compounds tested hit in one or more screens of this group. Unless noted, calls follow the shape of the dose curve; as a rule, active = well fitted inhibition curve with a large enough effect; inconclusive = small, poorly fitted or top-dose-only effect, or another doubt; inactive = no such curve, though single readings can be large or run the other way.

COc1cccc(C(c2c(C)[nH]n(-c3ccccc3)c2=O)c2c(C)[nH]n(-c3ccccc3)c2=O)c1OC	POLI inh 1.3µM, PI4K2A block inconclusive
CN(C)CCOC(c1ccccc1)c1ccc(Br)cc1 (stereo not drawn)	none (no result: POLB inh, POLK inh, POLI inh, Pol eta inh, PI5P4Ka inh)
CNc1cc(C(=O)O)nc2ccccc12	POLI inh inconclusive (no result: POLB inh, Pol eta inh, PI5P4Ka inh, PI4K2A block)
CC1(C)SC2[C@@H](N=CN3CCCCCC3)C(=O)N2[C@H]1C(=O)O (stereo partly drawn)	none (no result: POLB inh, POLI inh, Pol eta inh, PI5P4Ka inh, PI4K2A block)
CC(=O)Nc1ccc(/C(C)=N\NC(=O)c2ccc(-c3ccccc3)cc2)cc1	POLB inh 40µM (no result: POLK inh, POLI inh, Pol eta inh, PI5P4Ka inh, PI4K2A block)
CN(C)/[N+]([O-])=N/Oc1ccc([N+](=O)[O-])cc1C(F)(F)F	none (no result: POLB inh, Pol eta inh, PI5P4Ka inh, PI4K2A block)
CCOC(=O)CCC(=O)O[C@H]1C(O[C@@H]2C(C)[C@H](O[C@H]3C[C@@](C)(OC)C(O)C(C)O3)C(C)C(=O)OC(CC)[C@@](C)(O)C(O)[C@H](C)C(=O)C(C)C[C@]2(C)O)OC(C)CC1N(C)C (stereo partly drawn)	none (no result: POLB inh, POLI inh, Pol eta inh, PI5P4Ka inh, PI4K2A block)
O=C(Nc1nnc(-c2ccco2)o1)c1ccc(N2C(=O)CCC2=O)cc1	POLB inh inconclusive, POLI inh 22.4µM
O=C(OCCF)N1CCN(/[N+]([O-])=N/Oc2ccc([N+](=O)[O-])cc2[N+](=O)[O-])CC1	none (no result: POLB inh, Pol eta inh, PI5P4Ka inh, PI4K2A block)
Cc1cc(OC(=O)c2cccc(Br)c2)c([N+](=O)[O-])c(=O)[nH]1	POLI inh inconclusive
O=C1c2cccnc2C(Nc2ccccc2)N1Cc1ccco1 (stereo not drawn)	POLI inh 12.6µM (no result: PI5P4Ka inh)
Cc1occc1C(=O)NCc1ccco1	POLB inh 32µM, POLI inh inconclusive, Pol eta inh inconclusive, PI5P4Ka inh inconclusive
Cc1cc(N2C(=O)C(O)=C(C(=O)c3cc4ccccc4o3)C2c2ccc(Br)cc2)no1 (stereo not drawn)	PI5P4Ka inh -66.6
Cc1cc(C(=O)COC(=O)CC(NC(N)=O)c2ccc(Cl)cc2)c(C)n1C (stereo not drawn)	POLI inh inconclusive (no result: POLB inh)
Cc1cc(N2C(=O)C(O)=C(C(=O)c3cc4ccccc4o3)C2c2cccc(Cl)c2)no1 (stereo not drawn)	PI5P4Ka inh -80.5
O=C(N/N=C/c1ccccn1)c1ccco1	POLI inh inconclusive (no result: PI5P4Ka inh)
CCN=C1S/C(=C/c2ccc(-c3ccc(Cl)cc3C(=O)O)o2)C(=O)N1CC	Pol eta inh 35.5µM
COC(=O)c1ccc(Cn2c(=O)cc(C(F)(F)F)c3c(C)nn(C)c32)cc1	none (no result: PI5P4Ka inh)
CCCN1CCN(CCCNC(=O)c2ccc3c(c2)sc2nc(-c4ccc(OCC)cc4)cn23)CC1	POLB inh inconclusive, POLI inh 79.4µM (no result: PI5P4Ka inh)
CCN(CC)C(=O)CSc1nc2ccc(NC(=O)CSc3nccn3C)cc2s1	POLB inh 5.6µM, POLI inh 25µM (no result: PI5P4Ka inh)
Cc1ccc(C(=O)NCC(=O)OCc2nc3sc(C)c(C)c3c(=O)[nH]2)cc1	none (no result: POLB inh, POLK inh, POLI inh, Pol eta inh, PI5P4Ka inh)
CCC(C)NC(=O)c1cccc(OCc2c(C)noc2C)c1 (stereo not drawn)	none
O=c1nc(SCc2c(F)cccc2Cl)nc(-c2ccc(Cl)cc2)[nH]1	Pol eta inh 89µM
CCN(CC)c1ccc(C=Nn2c(-c3ccc(F)cc3)n[nH]c2=S)c(O)c1	none (no result: POLB inh, POLK inh, POLI inh, Pol eta inh, PI5P4Ka inh)
O=C(Nc1cc(Cl)ccc1Cl)c1cc([N+](=O)[O-])cc(Br)c1O	POLI inh inconclusive (no result: POLB inh, Pol eta inh, PI5P4Ka inh, PI4K2A block)
NC(=O)C(=CNc1nc(-c2ccc(Cl)c(Cl)c2)cs1)C(N)=O	POLB inh 1.4µM (no result: POLK inh, POLI inh, Pol eta inh, PI5P4Ka inh, PI4K2A block)
O=C(COc1ccccc1)Nc1sc2c(c1C(=O)Nc1ccccc1Cl)CCCCC2	none (no result: PI5P4Ka inh)
O=C1c2ccccc2S(=O)(=O)c2cc(N3CCN(C(=O)c4ccccc4)CC3)ccc21	none (no result: POLB inh)
Cc1ccc(-c2cc(C(=O)N/N=C/c3ccccc3O)n[nH]2)o1	none
CCOc1cc(/C=C2\SC(=S)N(Nc3ccccc3)C2=O)ccc1O	POLB inh 13µM, POLK inh inconclusive, POLI inh inconclusive, Pol eta inh inconclusive
O=C(O)Cc1ccc(NC(=O)COc2ccc3ccccc3c2)cc1	none
Nc1ccc2c(c1)-c1ccccc1S(=O)(=O)N2	POLK inh inconclusive, POLI inh 14µM, Pol eta inh 45µM, PI5P4Ka inh inconclusive
Cc1cc(O)c(C)c(C)c1O	none (no result: POLB inh, POLK inh, POLI inh, Pol eta inh, PI5P4Ka inh)
NC(=O)NC1N=C([O][Al])NC1=O (stereo not drawn)	none (no result: POLB inh, POLK inh, POLI inh, Pol eta inh, PI5P4Ka inh)
CCOc1cc(/C=C(/C#N)C(=O)Nc2ccc(O)cc2)cc(Br)c1O	POLB inh inconclusive, PI5P4Ka inh -71

Assay outcomes deposited in PubChem BioAssay by National Center for Advancing Translational Sciences (NCATS).
